Measurements: PubChem BioAssay AID1347418 (Sanford-Burnham Center for Chemical Genomics, 2020)
Hit rate of the full screen: of about 1,300 compounds, about 750 (58%) were called active. The list shows a part of the results. Values without a mark were called inactive.

Molecular target: Sulfhydryl oxidase 1 (Homo sapiens) (UniProt O00391)
Assay: QSOX1 enzyme inhibitors, primary screen, biochemical, ROS-Glo H2O2 luminescence, HTS (AID 1347418)
Conditions: recombinant QSOX1, ROS-Glo H2O2 luminescence; at 12.5 µM; active compounds read high; active = any value above zero

Chain of Sulfhydryl oxidase 1 (Homo sapiens) (O00391 whole entry, looked up): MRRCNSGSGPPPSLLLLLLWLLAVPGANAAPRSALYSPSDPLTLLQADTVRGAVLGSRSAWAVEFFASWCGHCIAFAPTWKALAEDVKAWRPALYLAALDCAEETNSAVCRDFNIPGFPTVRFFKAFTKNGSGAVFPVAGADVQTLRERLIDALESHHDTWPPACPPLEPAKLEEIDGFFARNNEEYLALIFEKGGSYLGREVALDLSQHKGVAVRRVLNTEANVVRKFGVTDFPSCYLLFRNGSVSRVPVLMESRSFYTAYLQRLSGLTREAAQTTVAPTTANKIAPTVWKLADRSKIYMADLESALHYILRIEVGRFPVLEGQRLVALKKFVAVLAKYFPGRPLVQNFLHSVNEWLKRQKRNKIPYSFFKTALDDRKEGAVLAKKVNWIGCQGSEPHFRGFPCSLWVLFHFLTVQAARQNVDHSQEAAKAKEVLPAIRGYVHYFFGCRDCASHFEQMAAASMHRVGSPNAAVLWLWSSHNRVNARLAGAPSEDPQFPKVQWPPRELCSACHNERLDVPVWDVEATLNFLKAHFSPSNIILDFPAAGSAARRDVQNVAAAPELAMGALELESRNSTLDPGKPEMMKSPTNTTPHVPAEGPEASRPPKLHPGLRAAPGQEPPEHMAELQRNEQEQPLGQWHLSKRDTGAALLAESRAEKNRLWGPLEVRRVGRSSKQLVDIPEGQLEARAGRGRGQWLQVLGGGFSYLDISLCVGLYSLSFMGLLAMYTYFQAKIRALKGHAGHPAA

SMILES | inhibition
Cc1cc(Cn2cnc3c2C[C@@H](C(=O)O)N(C(=O)C(c2ccccc2)c2ccccc2)C3)ccc1N | 0%
NCCS(=O)(=O)O | -4.9%
CCCCN1CCC(n2c(=O)[nH]c3ccccc32)CC1 | -1.6%
Nc1nc2[nH]c(=O)cnc2c(=O)[nH]1 | 2.6% (active)
O=C1c2c(O)cc(O)cc2OC(c2ccc(O)c(O)c2)C1O (configuration not stated) | 9.8% (active)
Cc1nc2ccccn2c(=O)c1CCN1CCC(C(=O)c2ccc(F)cc2)CC1 | -1.4%
Brc1c(NC2=NCCN2)ccc2nccnc12 | -3.8%
Nc1ncnc2c1nc(Sc1ccc(Cl)cc1)n2C1OC2COP(=O)(O)O[C@@H]2[C@@H]1O (some centres not stated) | 1.8% (active)
O=C(Nc1ccccc1)c1cc([N+](=O)[O-])ccc1Cl | 1.2% (active)
CN1C2CCC1CC(OC(=O)C(CO)c1ccccc1)C2 (configuration not stated) | 3% (active)
CCCCCCCCCCC(C)(C)C(=O)Nc1c(OC)cc(OC)cc1OC | -1%
Cn1c(=O)[nH]c2ncn(C)c2c1=O | 3% (active)
OCC1NCC(O)C(O)C1O (configuration not stated) | 0.3% (active)
Oc1cc(O)c2c(c1)O[C@H](c1ccc(O)c(O)c1)[C@@H](O)C2 | 12.2% (active)
O=[N+]([O-])c1cccc2c(Br)[nH]nc12 | 5.3% (active)
CN(C)CCOC(c1ccccc1)c1ccccc1 | 4.3% (active)
CCC1(C)CC(=O)NC1=O (configuration not stated) | 0.9% (active)
CCCCCCCC/C=C\CCCCCCCC(=O)NCc1ccc(O)c(OC)c1 | -4.3%
Cn1c(=O)c2c(nc(/C=C/c3cccc(Cl)c3)n2C)n(C)c1=O | 11.3% (active)
CC(=O)CCCCn1c(=O)c2c(ncn2C)n(C)c1=O | 5.8% (active)
O=C(O)C1=CCCN(CCON=C(c2ccccc2)c2ccccc2)C1 | 1.1% (active)
COc1ccccc1N1CCN(CCCNc2cc(=O)n(C)c(=O)n2C)CC1 | 10.9% (active)
N[C@@H](CCC(=O)N[C@H](CSN=O)C(=O)NCC(=O)O)C(=O)O | -4.8%

SMILES | inhibition
N#C/C(=C\c1ccc(O)c(O)c1)C(=O)NCCc1ccccc1 | 28.3% (active)
Cn1cnc2c1c(=O)[nH]c(=O)n2C | 3.2% (active)
CNCCC(Oc1ccccc1OC)c1ccccc1 (configuration not stated) | -2.5%
NC(=O)N1c2ccccc2C=Cc2ccccc21 | -1.4%
N[C@@H](Cn1ccc(=O)c(O)c1)C(=O)O | -3.8%
CC1=C(C(=O)O)N2C(=O)[C@@H](NC(=O)C(N)c3ccccc3)[C@H]2SC1 (some centres not stated) | 2.2% (active)
CNC(=O)[C@H]1O[C@@H](n2cnc3c(NCc4cccc(I)c4)ncnc32)C(O)[C@H]1O (some centres not stated) | -1.8%
O=C(O)/C=C/c1ccc(O)c(O)c1 | 9.6% (active)
CO[C@@]1(NC(=O)CSCC#N)C(=O)N2C(C(=O)O)=C(CSc3nnnn3C)CS[C@@H]21 | 0.7% (active)
Cc1cccc(C)c1NC(=O)C(C)N (configuration not stated) | 8% (active)
CC12CC3CC(C)(C1)CC(N)(C3)C2 | 3.5% (active)
CC(=O)NCCc1c[nH]c2ccc(O)cc12 | 27.5% (active)
COc1cc(OC)c(/C=C2/C(=O)Nc3ccccc32)c(OC)c1 | -8.1%
CNCCC(Oc1ccc(C(F)(F)F)cc1)c1ccccc1 (configuration not stated) | 2.1% (active)
C[C@@H](CN1CCC(Cc2ccccc2)CC1)[C@@H](O)c1ccc(O)cc1 | 3.4% (active)
N[C@H](C(=O)O)[C@H](O)C(=O)O | 0.9% (active)
CN1CCc2cccc3c2C1Cc1ccc(O)c(O)c1-3 (configuration not stated) | 17.1% (active)
CN(Cc1cnc2nc(N)nc(N)c2n1)c1ccc(C(=O)N[C@@H](CCC(=O)O)C(=O)O)cc1 | -2.2%
COC(=O)C1=C(C)NC(C)=C(C(=O)OCCN(C)Cc2ccccc2)C1c1cccc([N+](=O)[O-])c1 (configuration not stated) | -1.6%
CC1COc2c(N3CCN(C)CC3)c(F)cc3c(=O)c(C(=O)O)cn1c23 (configuration not stated) | -1.5%
CCCC(C(=O)OCCN(CC)CC)(c1ccccc1)c1ccccc1 | -0.5%
CN(C)CC[C@@H](c1ccc(Cl)cc1)c1ccccn1 | 0%
COC(=O)[C@H]1[C@H]2C[C@H]3c4[nH]c5ccccc5c4CCN3C[C@H]2CC[C@@H]1O | 6.1% (active)

SMILES | inhibition
CC(C)(C)c1ccc(/C=C/C(=O)Nc2ccc3c(c2)OCCO3)cc1 | -1.6%
Nc1ccc(-c2nc3ccc(-c4nc5ccc(N)cc5[nH]4)cc3[nH]2)cc1 | 44.6% (active)
CC(C)(C)NCC(O)COc1nsnc1N1CCOCC1 (configuration not stated) | 3.3% (active)
Cc1scc2c1N(C(=O)CN1CCN(C)CC1)c1ccccc1NC2=O | 1.4% (active)
CNCCCC12CCC(c3ccccc31)c1ccccc12 | -2.7%
NC(Cc1ccc(Cl)cc1)C(=O)O (configuration not stated) | -3.4%
O=[N+]([O-])c1ccc2c(c1)S(=O)(=O)C=C2 | 2% (active)
CCCN1C[C@H](CSC)C[C@@H]2c3cccc4[nH]cc(c34)C[C@H]21 | 7.8% (active)
CN1C2CC(OC(=O)[C@H](CO)c3ccccc3)CC1C1OC12 (some centres not stated) | -3.1%
C[C@]12CC[C@@H]3c4ccc(O)cc4CC[C@H]3[C@@H]1CCC2=O | -1.6%
NC[C@H]1O[C@@H](n2cnc3c(N)ncnc32)[C@H](O)[C@@H]1O | -4.6%
CN1CCN(C2Cc3ccccc3Sc3ccc(Cl)cc32)CC1 (configuration not stated) | -2.3%
NCCNS(=O)(=O)c1cccc2c(Cl)cccc12 | 0.1% (active)
Nc1nc(N)c2nc(CNc3ccc(C(=O)NC(CCC(=O)O)C(=O)O)cc3)cnc2n1 (configuration not stated) | 0.7% (active)
CC(CN1c2ccccc2Sc2ccccc21)N(C)C (configuration not stated) | 43.7% (active)
Nc1nc(N)c2nc(-c3ccccc3)c(N)nc2n1 | -0.8%
Clc1ccc2c(c1)N=C(N1CCNCC1)c1ccccc1N2 | 23.2% (active)
Oc1ccc(O)cc1 | 11.1% (active)
CSC(N)=NCCC[C@H](N)C(=O)O | 1.7% (active)
O=C(O)/C=C/c1cnc[nH]1 | 1% (active)
CC(=O)Oc1ccccc1C(=O)O | 0.3% (active)
